Consider 20 molecules from PubChem BioAssay.

A short description of test [1]: antimalarial activity against Dd2 strain (AID 2302;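 active = growth inhibition above 50% at the single 2 µM test dose, taken to imply half-maximal potency below 2 µM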;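 note: 0% = DMSO untreated growth and 100% = chloroquine plus artemisinin killed control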). Conditions: P. falciparum Dd2 in RBCs, LDH growth readout, 72 h; at 2 µM; active compounds read high.
The nature of test [2]: HepG2 cytotoxicity, primary screen, cytotoxicity control for P. falciparum antimalarial project, cell-based, ATP luminescence (AID 2303;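 active = inhibition above 50%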;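 note: 0% = DMSO wells and 100% = digitonin-killed cells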). Conditions: HepG2 viability, 24-48 h, at 10 µM, active compounds read high.
Test [3] concerns the target L-lactate dehydrogenase (Plasmodium falciparum (isolate CDC / Honduras)) (UniProt Q27743). Briefly: PfLDH activity inhibition – cell lysate, 3D7 strain, counter-screen for P. falciparum growth inhibition project (AID 2304).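 Note: 0% = vehicle and 100% = reference inhibitor.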 The note with it: P. falciparum 3D7 crude extract, LDH APAD/NBT absorbance; at 2 µM; active compounds read high. A general note: The purpose of a counterscreen is to sort out artefacts and off-target activity.

Test [4] in a line: inhibition of 3D7 malaria parasite growth – strain 3D7 (AID 2306).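 Note: 0% = DMSO wells and 100% = chloroquine plus artemisinin control wells.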 Conditions: P. falciparum 3D7 erythrocytic growth, LDH absorbance, 72 h; at 2 µM; active compounds read high.
The target in test [5] is Calcium-dependent protein kinase 1 (Plasmodium falciparum (isolate 3D7)) (UniProt P62344). Briefly: PfCDPK1 kinase inhibitors, biochemical, TCAMS library (AID 1159585; cut-off not given, nearly all actives have IC50 up to about 0.98 µM;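 note: inhibitors leave more ATP so luminescence rises with inhibition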). The note with it: recombinant PfCDPK1, Kinase-Glo ATP depletion luminescence. A general note: Kinase-Glo measures the ATP left after a reaction by luminescence.
Chain of Calcium-dependent protein kinase 1 (Plasmodium falciparum (isolate 3D7)) (P62344 whole entry, looked up): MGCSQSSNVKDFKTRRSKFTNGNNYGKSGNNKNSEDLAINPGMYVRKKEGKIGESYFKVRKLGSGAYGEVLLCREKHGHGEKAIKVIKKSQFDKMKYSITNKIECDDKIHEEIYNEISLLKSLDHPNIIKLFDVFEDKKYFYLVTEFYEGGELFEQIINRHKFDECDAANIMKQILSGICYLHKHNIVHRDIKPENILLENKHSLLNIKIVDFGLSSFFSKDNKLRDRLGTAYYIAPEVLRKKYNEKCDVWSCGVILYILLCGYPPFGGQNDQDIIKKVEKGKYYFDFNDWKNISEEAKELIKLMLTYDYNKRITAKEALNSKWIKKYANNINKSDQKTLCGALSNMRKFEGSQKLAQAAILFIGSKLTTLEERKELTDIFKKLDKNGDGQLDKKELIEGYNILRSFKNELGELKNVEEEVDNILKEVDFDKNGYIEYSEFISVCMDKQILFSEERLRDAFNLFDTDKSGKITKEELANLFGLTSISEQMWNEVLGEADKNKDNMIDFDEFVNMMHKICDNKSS
Test [6] concerns the target Plasmodium falciparum protein kinase 6 (PK6, PF3D7_1337100) (UniProt Q8IDW1). As to the kind of experiment: PfPK6 kinase inhibitors, biochemical, TCAMS library (AID 1159586). Conditions: recombinant PfPK6, Kinase-Glo ATP depletion luminescence.
The target in test [7] is Protein kinase 7 (PK7), Plasmodium falciparum 3D7 (PF3D7_0213400) (UniProt Q7YTF7). As to the kind of experiment: inhibition of Plasmodium PK7 catalytic activity – biochemical, TCAMS antimalarial set, Kinase-Glo luminescence (AID 1159587). The note with it: recombinant PfPK7, Kinase-Glo ATP depletion luminescence.
Chain of Protein kinase 7 (PK7), Plasmodium falciparum 3D7 (PF3D7_0213400) (Q7YTF7 1-343): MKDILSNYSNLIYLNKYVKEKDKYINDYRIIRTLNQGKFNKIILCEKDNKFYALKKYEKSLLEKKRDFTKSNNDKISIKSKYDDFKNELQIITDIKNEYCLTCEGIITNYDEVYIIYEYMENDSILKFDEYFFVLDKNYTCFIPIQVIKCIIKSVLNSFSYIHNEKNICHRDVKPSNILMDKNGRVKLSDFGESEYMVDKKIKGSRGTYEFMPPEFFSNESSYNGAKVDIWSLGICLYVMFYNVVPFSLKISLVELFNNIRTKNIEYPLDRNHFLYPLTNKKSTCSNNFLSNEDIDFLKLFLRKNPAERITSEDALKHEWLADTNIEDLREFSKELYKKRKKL
For test [8], the target named is Calcium-dependent protein kinase 4 (Plasmodium falciparum (isolate 3D7)) (UniProt Q8IBS5). Briefly: PfCDPK4 kinase inhibitors, biochemical, TCAMS library (AID 1159588; cut-off not given, nearly all actives have IC50 up to about 0.91 µM). The note with it: recombinant PfCDPK4, Kinase-Glo ATP depletion luminescence.
Chain of Calcium-dependent protein kinase 4 (Plasmodium falciparum (isolate 3D7)) (Q8IBS5 whole entry, looked up): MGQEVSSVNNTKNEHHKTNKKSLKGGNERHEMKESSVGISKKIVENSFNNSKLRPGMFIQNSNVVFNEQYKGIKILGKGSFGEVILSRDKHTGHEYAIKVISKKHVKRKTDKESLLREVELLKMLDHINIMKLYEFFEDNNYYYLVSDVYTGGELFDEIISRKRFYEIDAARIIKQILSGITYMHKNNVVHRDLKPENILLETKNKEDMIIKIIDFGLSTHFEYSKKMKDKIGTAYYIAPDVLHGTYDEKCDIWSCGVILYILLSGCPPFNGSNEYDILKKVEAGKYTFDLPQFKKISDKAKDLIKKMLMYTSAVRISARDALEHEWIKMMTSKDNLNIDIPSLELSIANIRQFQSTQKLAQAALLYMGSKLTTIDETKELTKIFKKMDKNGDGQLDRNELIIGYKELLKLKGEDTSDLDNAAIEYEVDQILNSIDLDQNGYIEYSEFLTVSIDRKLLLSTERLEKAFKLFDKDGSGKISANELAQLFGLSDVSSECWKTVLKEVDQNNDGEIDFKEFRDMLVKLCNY

A number with no mark means an inactive call. For some of these results: Measured potencies and affinities stand elsewhere. Active and inactive are the calls of the source. Unless noted, the rule behind the calls is not given here.

Chain of Plasmodium falciparum protein kinase 6 (PK6, PF3D7_1337100) (Q8IDW1 1-305): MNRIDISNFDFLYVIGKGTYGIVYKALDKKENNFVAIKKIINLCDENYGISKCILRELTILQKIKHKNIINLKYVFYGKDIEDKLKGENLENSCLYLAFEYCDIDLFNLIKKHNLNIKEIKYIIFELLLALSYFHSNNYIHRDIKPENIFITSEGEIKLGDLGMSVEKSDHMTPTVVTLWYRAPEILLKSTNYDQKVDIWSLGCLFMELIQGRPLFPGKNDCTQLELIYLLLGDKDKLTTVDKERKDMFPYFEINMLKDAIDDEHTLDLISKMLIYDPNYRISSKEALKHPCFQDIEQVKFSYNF
Chain of L-lactate dehydrogenase (Plasmodium falciparum (isolate CDC / Honduras)) (Q27743 whole entry, looked up): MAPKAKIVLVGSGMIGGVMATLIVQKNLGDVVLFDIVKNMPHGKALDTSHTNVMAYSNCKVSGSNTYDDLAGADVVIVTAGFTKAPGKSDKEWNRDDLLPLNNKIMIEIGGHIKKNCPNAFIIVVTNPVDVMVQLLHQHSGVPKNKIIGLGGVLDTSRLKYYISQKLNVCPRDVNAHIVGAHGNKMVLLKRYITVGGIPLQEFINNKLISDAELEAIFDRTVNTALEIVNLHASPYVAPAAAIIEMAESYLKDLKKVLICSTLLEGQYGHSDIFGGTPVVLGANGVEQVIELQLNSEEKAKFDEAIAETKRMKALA

In general, inhibition refers to the change of the read-out against control, counted positive when it falls. As to `c1ccc2c(NCCCCCCCNc3ccnc4ccccc34)ccnc2c1`, the growth inhibition was 94% (active) in test [1] and 101% (active) in test [4]. The figures for the inhibition in test [2] and in test [3] were 91% (active) and 1%, respectively. Also, the outcome in test [5], in test [6], in test [7] and in test [8] was inactive.

Regarding `COc1cc(NCCCNCc2cn(Cc3cc(Br)cc(Br)c3)c3ccccc23)nc2ccccc12`, the results for the growth inhibition in test [1] and in test [4] were 85% (active) and 100% (active), respectively. The inhibition in test [2] was 99% (active); in test [3], 4%. Besides, the result in test [5], in test [6], in test [7] and in test [8] was inactive.

As to `CCCCc1ccc(Cc2cnc3nc(N)nc(N)c3c2C)cc1`, the growth inhibition in test [1] was 5%; in test [4] it was 96% (active). Moreover, the inhibition in test [2] is 64% (active); in test [3], 5%. Besides, the result in test [5], in test [6], in test [7] and in test [8] was inactive.

As for `Cc1nnsc1C(=O)Nc1cccc(-c2csc(-c3nc4ccccc4[nH]3)c2)c1`, the growth inhibition in test [1] was 50% (active); in test [4] it was 94% (active). Further, the inhibition was 51% (active) in test [2] and 8% in test [3]. In addition, the outcome in test [5], in test [6], in test [7] and in test [8] was inactive.

In the case of `Cc1ccc(C(NC(=O)c2ccccc2)c2ccc3cccnc3c2O)cc1` (stereo not given), the growth inhibition in test [1] was 72% (active); in test [4] it was 92% (active). For the same molecule, the inhibition in test [2] is 53% (active); in test [3], 7%. Moreover, the outcome in test [5], in test [6], in test [7] and in test [8] was inactive.

Regarding `CCCCC(CC)CN1C(=O)C(c2ccccc2)(c2ccccc2)N=C1N` (stereo not given), the growth inhibition in test [1] was 98% (active); in test [4], 94% (active). Moreover, the inhibition in test [2] was 32%; in test [3], 4%. In addition, the outcome in test [5], in test [6], in test [7] and in test [8] was inactive.

In the case of `CCOC(=O)c1ccc(OCCOc2ccccc2)cc1`, the growth inhibition in test [1] was -3%; in test [4], 99% (active). For the same molecule, the inhibition in test [2] is 63% (active); in test [3], -1%. Also, the outcome in test [5], in test [6], in test [7] and in test [8] was inactive.

`O=C(NCc1cccc(C(F)(F)F)c1)[C@@H]1CCCN1C(=O)c1ccc(O)c(-c2ccc(Cl)c(Cl)c2)c1`: the values for the growth inhibition in test [1] and in test [4] were 97% (active) and 99% (active), respectively. The inhibition in test [2] was -3%; in test [3] it was 2%. Further, the result in test [5], in test [6], in test [7] and in test [8] was inactive.

`CC(C)Cn1cc(C2CCN(CCN3CCC(CNC(=O)c4ccc(-c5ccc(C(F)(F)F)cc5)cc4)CC3)CC2)c2ccccc21`: the growth inhibition was 87% (active) in test [1] and 101% (active) in test [4]. In addition, the figures for the inhibition in test [2] and in test [3] were 100% (active) and 0%, respectively. The outcome in test [5], in test [6], in test [7] and in test [8] was inactive.

Regarding `CCN(CC)CCOC(=O)c1ccc(NC(=O)c2cc(-c3ccc(C)cc3)nc3ccccc23)cc1`, the growth inhibition in test [1] is 12%; in test [4] it was 97% (active). Besides, the inhibition in test [2] was 22%; in test [3], -4%. For the same molecule, the result in test [5], in test [6], in test [7] and in test [8] was inactive.

Consider `NC1CCN(Cc2cccc(-c3ccc(-c4nc5ccc(F)cc5[nH]4)cc3)c2)C1` (stereo not given), for which the growth inhibition in test [1] and in test [4] was 99% (active) in each case. The inhibition in test [2] is 24%; in test [3], -1%. In addition, the result in test [5], in test [6], in test [7] and in test [8] was inactive.

Consider `CCN(CC)CCCC(C)Nc1c(-c2ccc(OC)cc2)cnc2ccccc12` (stereo not given), for which the growth inhibition in test [1] was 38%; in test [4], 93% (active). For the same molecule, the inhibition in test [2] was 3%; in test [3] it was -6%. The outcome in test [5], in test [6], in test [7] and in test [8] was inactive.

As for `COc1cc(Nc2ncc3c(C)nc(-c4cc5ccccc5[nH]4)n3n2)cc(OC)c1OC`, the growth inhibition was 65% (active) in test [1] and 91% (active) in test [4]. Also, the figures for the inhibition in test [2] and in test [3] were 19% and 7%, respectively. The result in test [5], in test [6], in test [7] and in test [8] was inactive.

In the case of `Cc1ccc(NC(=O)Nc2ccc(I)c(OCCN(C)C)c2)cc1Cl`, the growth inhibition in test [1] is 22%; in test [4], 98% (active). Besides, the inhibition in test [2] is 11%; in test [3], -4%. Further, the result in test [5], in test [6], in test [7] and in test [8] was inactive.

For `CC(C)C[C@H](Nc1ccnc(NCC2CCCCC2)n1)C(=O)Nc1ccccc1`, the growth inhibition in test [1] was 42%; in test [4], 87% (active). The inhibition in test [2] is 6%; in test [3], 2%. Besides, the result in test [5], in test [6], in test [7] and in test [8] was inactive.

Turning to `NC(N)=Nc1nc(-c2cccc(NC(=O)C(F)(F)F)c2)cs1`, the growth inhibition in test [1] is 24%; in test [4], 94% (active). In addition, the figures for the inhibition in test [2] and in test [3] were -4% and -2%, respectively. Besides, the result in test [5], in test [6], in test [7] and in test [8] was inactive.

As for `NC1=NC(CCc2ccccc2)N(c2ccc(Cl)cc2)C(N)=N1` (stereo not given), the growth inhibition was 20% in test [1] and 94% (active) in test [4]. For the same molecule, the inhibition in test [2] is 2%; in test [3], -5%. In addition, the result in test [5], in test [6], in test [7] and in test [8] was inactive.

Regarding `Cc1cc(C)cc(CC(=O)N2CCC(n3c(C)nc4ccc(C)cc43)CC2)c1`, the growth inhibition in test [1] and in test [4] was 100% (active) each time. Also, the figures for the inhibition in test [2] and in test [3] were 52% (active) and 6%, respectively. The result in test [5], in test [6], in test [7] and in test [8] was inactive.

For the molecule `Nc1ccc(-c2csc(Nc3ccncc3)n2)cc1`, the growth inhibition was 50% (active) in test [1] and 95% (active) in test [4]. Also, the values for the inhibition in test [2] and in test [3] were 12% and -3%, respectively. In addition, the outcome in test [5], in test [6], in test [7] and in test [8] was inactive.

Consider `COc1ccc2ncc(F)c(CCN3CCC(NCc4cc(OC)c5c(c4)OCCO5)CC3)c2n1`, for which the growth inhibition in test [1] was 53% (active); in test [4], 101% (active). The inhibition in test [2] is -2%; in test [3], -3%. For the same molecule, the result in test [5], in test [6], in test [7] and in test [8] was inactive.
